High-throughput results from PubChem.
The list is not random: actives were taken first. Their share in the collection is about 7.9%.
LASV entry inh: qHTS for Inhibitors of binding or entry into cells for Lassa Virus; Lassa virus pseudotype entry inhibition, cell reporter; Potency, µM (doses to about 37.9 µM), inactives show top-dose activity change, negative = inhibition, usual class: inhibitors; 300,000 compounds, 1.2% hits; calls by dose curve; tested in HEK293 cells; further: potency means the concentration at half of the fitted maximal effect; nearly all actives have a fitted effect of over 50% in size
HCV inh: qHTS Assay for Inhibitors of Hepatitis C Virus (HCV) | Huh7.5.1 HCVcc-Cre infection, luciferase reporter, 44 h | Potency, µM (series often up to 41.8 µM), for inactives: at the highest dose activity change, negative = inhibition, hits mostly inhibitors | 340,000 compounds, 3.4% hits | AID 651820, 2012; active means well fitted inhibition curve with a large enough effect; inconclusive means small, poorly fitted or top-dose-only effect, or another doubt; inactive means no such curve, though single readings can be large or run the other way; further: potency means the concentration at half of the fitted maximal effect
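Compounds are dispensed onto cells plated 4 h earlier at 1,000 per well, with HCVcc-Cre virus (about 0.5 moi) added next. Following 44 h of culture, luminescent signal is measured for 15 sec after 15 min with substrate at room temperature.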
FMDV inh: High Throughput Screening for Foot and Mouth Disease Virus Antivirals; FMDV antiviral cell-based qHTS; Potency, µM (titrated, usually from 57.9 µM), for the others: at the top dose activity change, negative = inhibition, actives largely listed as inhibitors; 410,000 compounds, 1.2% hits; calls by dose curve; tested in HEK293T cells; further: read-out not given here; potency means the concentration at half of the fitted maximal effect; nearly all actives have a fitted effect of over 45% in size
MARV entry inh: qHTS for inhibitors of binding or entry into cells for Marburg Virus | Marburg virus pseudotyped entry inhibition, cell reporter | Potency, µM (top dose mostly 37.8 µM), without a hit: top-dose activity change, negative = inhibition, hits mostly inhibitors | 300,000 compounds, 1.8% hits; calls by dose curve; tested in HEK293 cells; further: potency means the concentration at half of the fitted maximal effect
HCMV antiviral: qHTS Assay for inhibitors of the human cytomegalovirus (HCMV); HFF cells, HCMV-luciferase reporter, 72 h; hits give low values; activity change, negative = inhibition, % at 57.5 µM; 410,000 compounds, 4.5% hits; in the data active means activity change below about -60%; inconclusive means no clear call, values can overlap the other calls; inactive means above about -39%
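Steps: HFFs plated, 16 h 37C; compounds added; HCMV-luciferase added to MOI 1 PFU/cell; 72 h 37C; OneGlo reagent, 5 min room temperature; luminescence read, normalized to controls.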
Active calls of the source: *; ? = inconclusive; · = no result shown; ! = not confirmed by another sample; [ ] = dose if it differs, or a comment. On the % scale 0 is the no-effect control and ±100 the full control effect.

SMILES | LASV entry inh | HCV inh | FMDV inh | MARV entry inh | HCMV antiviral
COc1ccc(CCNC(=O)c2c(C)oc3ncnc(N4CCOCC4)c23)c(OC)c1 | ? | · | 0% | · | -2
CCS(=O)(=O)Nc1cc(C(=O)N2CCC[C@H]2CO)c2c(c1)nc(-c1ccccc1)n2C | · | · | 3% | · | ·
N#C/C(=C/c1ccc(N2CCOCC2)o1)c1nc2ccccc2[nH]1 | ? | -31% | -61% | ? | 107
COc1ccc(-c2cc(C(=O)N/N=C/c3ccc4c(c3)OCO4)c3ccccc3n2)c(OC)c1 | 2.5µM* | ? | -6% | 4µM* | -7
CC(=O)NC(c1ccc(C)cc1)c1cc([N+](=O)[O-])c2cccnc2c1O (stereo not drawn) | ? | ? | 0% | ? | -99*
Oc1cccc(C(O)CNCc2ccc(-c3ccccc3)cc2)c1 (stereo not drawn) | ? | ? | -6% | ? | -62*
O=C(Nc1cccc(-c2nc3ccccc3[nH]2)c1)c1cccc(NC(=O)c2ccco2)c1 | ? | 3.5µM* | 32µM* | 13µM* | -102*
CCS(=O)(=O)c1ncc(Cl)c(C(=O)NCc2ccc(OC)cc2)n1 | ? | · | 25µM* | · | -97*
CC1=C[C@@H](C)OC2(C1)C(=O)N(Cc1ccc(Br)cc1)c1cccc(Br)c12 (stereo partly drawn) | ? | · | · | 4%[14.2 µM] | ·
CCCCn1cc2c(c1-c1cccc(C)c1)c(=O)n(C)c(=O)n2C | · | 10µM* | -24% | · | 12
NC[C@H](Cc1ccccc1)NCCCCC1CCCCC1 | · | ? | -16% | · | -3
Cc1cc(/C=C(/C#N)C(=O)O)c(C)n1CCC(C)C | 8% | 12% | 8% | 15% | -68*
COc1ccc(NS(=O)(=O)c2ccc(N3CCOCC3)c(NC(=O)C(C)C)c2)cc1 | -28% | -9% | -3% | ? | ?
Cc1cccc(C(=O)NC(=S)NNC(=O)c2ccc(Cl)cc2)c1 | ? | ? | ? | ? | -84*
COc1ccc2nc(-c3nc4ccccc4[nH]3)c(C)nc2c1 | · | · | · | · | 17
COc1ccc2nc(NC(=O)C3CCN(S(=O)(=O)c4cccc5nsnc45)CC3)sc2c1 | 4.6µM* | ? | 7.9µM* | ? | -75*
CCNc1nc(C)c2cc(Br)c(=O)n(CC)c2n1 | ? | 8.9µM* | -12% | ? | 40
Cn1cnc([N+](=O)[O-])c1Oc1ccc2ccccc2c1 | ? | ? | 18µM* | ? | 23
COc1ccc(OC)c(CCNc2nc3cc(OC)c(OC)cc3c3nc(-c4cccnc4)nn23)c1 | · | · | -10% | 12%[46.1 µM] | 4
OC[C@@H]1CN(Cc2ccc(-c3ccccc3)cc2)C[C@H](n2cnc3c(NCc4ccc(F)cc4)ncnc32)O1 | · | · | 28µM* | · | -85*
Cc1cc(Br)ccc1OCCOCCN1CCCC1 | · | ? | -19% | · | 7
CCc1cccc2[nH]c3cc([N+](=O)[O-])ccc3c12 | 10%[46.1 µM] | ? | -15% | -25%[46.1 µM] | -61*
Cc1oc(-c2cccc(Cl)c2)nc1CN1CCCC(C(=O)N2CCN(c3ccc(F)cc3)CC2)C1 (stereo not drawn) | 1%[46.1 µM] | · | ? | ? | -4
O=C(C1CCCCC1)N1CCN(S(=O)(=O)c2ccc(Br)cc2)CC1 | 18µM* | -6% | ? | ? | -9
CC(C)CNc1nc(NC(C)(C)C)nc(Oc2ccc(=O)n(-c3ccccc3)n2)n1 | -9%[46.1 µM] | · | -22% | -29%[46.1 µM] | 28
SMILES | LASV entry inh | HCV inh | FMDV inh | MARV entry inh | HCMV antiviral
Cc1ccc(S(=O)(=O)N(CC(=O)Nc2ccccc2-c2ccccc2)c2ccc(C)cc2C)cc1 | ? | ? | -19% | ? | ?
COc1cccc(CN2C(=O)COCc3cc(-c4cccc(CO)c4)ccc32)c1 | · | · | · | · | -17
O=C(Nc1nc(-c2ccccc2)cs1)Nc1ccc(F)cc1F | ? | ? | -8% | -27% | -75*
Cc1ccc2c(=O)cc(C(=O)Nc3c(C)n(C)n(-c4ccccc4)c3=O)oc2c1C | 12%[46.1 µM] | · | -13% | 2%[46.1 µM] | 9
O=C(Nc1ccc(C(F)(F)F)cc1)c1ccccc1 | · | -2% | 52% | · | -6
NS(=O)(=O)c1ccc(Nc2nc(-c3ccc4ccccc4c3)cs2)cc1 | ? | ? | ? | -11% | -32
Cc1ccc(NC(=S)/C(=C(\[O-])c2ccc(F)cc2)[n+]2ccccc2)cc1 | 2% | -11% | 35% | -19%[46.1 µM] | -73*
CCC1CCCCN1S(=O)(=O)c1ccc(C(=O)Nc2sc3c(c2C(N)=O)CCC3)cc1 (stereo not drawn) | -28%[46.1 µM] | · | 0% | · | -31
COc1ccc(S(=O)(=O)N2CCOCC2)cc1C(=O)Nc1ccc(N2CCCCCC2)cc1 | · | 14µM* | -13% | · | ?
COc1ccccc1-c1cc(C(=O)N/N=C/c2cccs2)c2ccccc2n1 | ? | ? | -23% | ? | ?
CC(=O)c1cccc(NC(=O)c2ccc3c(c2)CCN3S(=O)(=O)c2ccccc2)c1 | ? | 3% | ? | -25%[46.1 µM] | -23
CN(Cc1ccccc1)S(=O)(=O)c1ccc(NC(=O)C2CCCO2)cc1 (stereo not drawn) | 3% | -15% | -15% | 6% | 6
CCOC(=O)c1cc(CC)sc1NC(=O)C1CC1 | 4% | 11µM* | -14% | 4% | 14
COc1cccc(-c2nc(C(=O)NCCCN3CCOCC3)cc3c2[nH]c2ccccc23)c1 | · | 11µM* | -28% | · | -74*
CCc1ccccc1NC(=O)CSc1ncc2c(n1)-c1ccccc1N(C)S2(=O)=O | 4%[46.1 µM] | · | -15% | · | 7
CCCCCCCCCCCCCCCC[n+]1ccccc1 | ? | 3.2µM* | 16µM*! | ? | -98*
CC(=O)c1ccc(NC(=O)CSc2nccn2Cc2ccco2)cc1 | ? | · | 39% | · | -3
COc1ccc2c(c1)sc1nc(-c3ccccc3)cn12 | 0.5µM* | ? | 7.9µM* | 0.71µM* | -98*
O=C(O)c1cccc(COc2ccc(CO)cc2Cl)c1 | 0.29µM* | 0% | · | ? | 24
CCOc1ccc(-c2nc(N)ncc2Oc2cccc(OC)c2)c(O)c1 | ? | 13µM* | ? | ? | -11
CCc1ccc(NC(=O)Cn2nnc(C(=O)Nc3ccc(F)cc3)c2N)cc1 | 9%[46.1 µM] | · | 5% | · | -13
CCOC(=O)N1CCN(S(=O)(=O)c2ccc(C(=O)N(CCCN(C)C)c3nc4ccc(Cl)cc4s3)cc2)CC1 | · | 11µM* | -10% | · | 8
c1ccc2c(c1)c1ccccc1n1c(-c3ccc4c(c3)OCO4)nnc21 | 2% | ? | 25µM* | 4% | 14
